HT1080NT lethal = kills 2HG-producing HT-1080-NT fibrosarcoma cells | HT-1080-NT fibrosarcoma viability, CellTiter-Glo ATP luminescence, 48 h | Potency, µM (top dose mostly 46.1 µM), hits mostly cytotoxic | 360,000 compounds, 1.6% hits | AID 686970;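 note: NT is the 2HG producing partner of a matched IDH1 knockdown line; nearly all actives have a fitted effect of over 55% in size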
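Read-out is CellTiter-Glo luminescence after 10 minutes at room temperature, following 48 hours' compound treatment of HT-1080-NT cells (750 cells/well, RPMI, 5% FBS, 37 degrees C).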
ELG1 DNA repair = ELG1-dependent DNA repair inhibition; HEK293T ELG1-luciferase reporter, luminescence, 16 h; DNA damage induced by 5-fluorouridine; Potency, µM (doses to about 46.1 µM), actives largely listed as inhibitors; 330,000 compounds, 2.3% hits; note: nearly all actives have a fitted effect of over 55% in size
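Step one: seed 2,000 cells per well. Step two: pin-transfer compound or DMSO alongside 5-fluorouridine. Step three: incubate 16 hr, 37 °C, 5% CO2. Step four: add ONE-Glo, wait 30 min, read luminescence.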
TDP1 cell noCPT = qHTS for Inhibitors of human tyrosyl-DNA phosphodiesterase 1 (TDP1): qHTS in cells in absence of CPT; AID 686978, 2013; DT40 Tdp1-/- hTDP1 cells, no CPT, ATP luminescence, 48 h; Potency, µM (series often up to 46.2 µM), hits mostly inhibitors; 420,000 compounds, 15% hits; note: nearly all actives have a fitted effect of over 55% in size
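Chicken DT40 Tdp1-/- cells stably complemented with human TDP1 were seeded at 400 cells/well with DMSO in place of 20 nM camptothecin. After compound pinning, cells grew at least 48 hr at 37 °C; viability read by CellTiter-Glo luminescence.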
TDP1 cell CPT = growth inhibition of DT40 Tdp1-/-;hTDP1 cells with camptothecin (screen for TDP1 inhibitors); chicken DT40 Tdp1-/-;hTDP1 cells + 20 nM CPT, ATP luminescence, 48 h; Potency, µM (titrated, usually from 46.2 µM), actives largely listed as inhibitors; 420,000 compounds, 12% hits; AID 686979; note: nearly all actives have a fitted effect of over 55% in size
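Chicken DT40 Tdp1-/- cells stably complemented with human TDP1 were seeded at 400 cells/well in medium containing 20 nM camptothecin, exposed to pin-transferred compounds, and grown at 37 °C for at least 48 hr. Viability was read as ATP luminescence.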
IL-1B inflam inh = blocks inflammasome-driven IL-1 beta release; THP-1 LPS/ATP IL-1B secretion, AlphaLISA, 16 h; active compounds read low; 360,000 compounds, 4.7% hits; AID 743279; activity change, % at 57.5 µM; in the data active = activity change below about -50%; inconclusive = mostly about -30% to -49%
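THP-1 cells pretreated 1 hr with compounds (up to 57.5 uM final), then stimulated with LPS (250 ng/mL final) plus ATP (1.25 mM final); secreted IL-1B measured by AlphaLISA after 16 hr, decreased signal indicating inhibition.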
HT1080 IDH1KD tx = kills HT-1080 cells with IDH1 knockdown; HT-1080 IDH1 knockdown viability, ATP luminescence, 48 h; Potency, µM (doses to about 46.1 µM), most hits filed as cytotoxic; 360,000 compounds, 2% hits; AID 686971
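CellTiter-Glo luminescence after 48 h compound exposure at 37 degrees C of IDH1-knockdown HT-1080 cells in 5% FBS RPMI. %Activity scaled between DMSO wells and cell-free media wells, with curves fitted and assigned curve classes.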
Of the large screens only hits and unclear results are named; the others gave an inactive call. Most compounds without a hit are left out; they make up all but 19% or so of the library. Unless noted, calls come from the whole dose curve; as a rule, active = well fitted curve in the direction sought with a large enough effect; inconclusive = small, poorly fitted or top-dose-only effect, or another doubt; inactive = no such curve, though single readings can be large; an effect the other way counts as inactive or inconclusive.

Cc1csc(NC(=O)c2cncc(Br)c2)n1	ELG1 DNA repair inconclusive, TDP1 cell noCPT inconclusive
Oc1ccc(-c2nc3ccc4ccccc4c3c3c2CCC3)cc1O	HT1080NT lethal inconclusive, ELG1 DNA repair inconclusive, TDP1 cell noCPT inconclusive, TDP1 cell CPT inconclusive, IL-1B inflam inh -54.5, HT1080 IDH1KD tx inconclusive
Cc1cc(NC(=O)C(Cl)Cl)cc2c1OCO2	TDP1 cell noCPT inconclusive (no result: ELG1 DNA repair)
CC(=O)NC(CSC(CC(=O)c1ccco1)c1ccc(C)cc1)C(=O)O (centres undefined)	ELG1 DNA repair inconclusive, TDP1 cell noCPT 16µM, TDP1 cell CPT inconclusive
Cc1ccc2sc(N(CCCN(C)C)C(=O)c3ccc(S(=O)(=O)N4CCOCC4)cc3)nc2c1C	TDP1 cell noCPT inconclusive, TDP1 cell CPT inconclusive, IL-1B inflam inh inconclusive
Cc1ccc(C(=O)NC(=S)NCc2cccnc2)cc1C	none
CCC(c1nnnn1Cc1ccco1)N(CCc1ccccc1)Cc1cc2cc(C)ccc2[nH]c1=O (centres undefined)	ELG1 DNA repair inconclusive, TDP1 cell noCPT inconclusive, TDP1 cell CPT 21µM, IL-1B inflam inh -52, HT1080 IDH1KD tx inconclusive
CC(C)NC(=O)C1(C)CCN1C(=O)c1cccc(F)c1 (centres undefined)	none (no result: ELG1 DNA repair)
CCCC[n+]1c2ccccc2cc2ccccc21	HT1080NT lethal 23.1µM, ELG1 DNA repair inconclusive, TDP1 cell noCPT 2.06µM, TDP1 cell CPT 2.31µM, IL-1B inflam inh -101.4, HT1080 IDH1KD tx inconclusive
CC1C/C(=C/c2cccn2C)C(=O)/C(=C/c2cccn2C)C1 (centres undefined)	HT1080NT lethal inconclusive, ELG1 DNA repair inconclusive, TDP1 cell noCPT 23.1µM, TDP1 cell CPT 23.1µM, HT1080 IDH1KD tx inconclusive
c1ccc(Cn2nnc(CNc3ccccc3)c2-c2c(CNc3ccccc3)nnn2Cc2ccccc2)cc1	TDP1 cell noCPT inconclusive, TDP1 cell CPT inconclusive
CCc1nc2c(OCc3ccc(C(=O)OC)cc3)cccn2c1N(C)C(=O)c1ccc(C)cc1	TDP1 cell noCPT 18µM, TDP1 cell CPT 23µM (no result: ELG1 DNA repair)
Cc1ccc(C)c(N(CC(=O)NC2CCCC2)C(=O)c2oc(C(C)(C)C)cc2C)c1	HT1080NT lethal inconclusive, TDP1 cell noCPT 9.2µM, TDP1 cell CPT 8.2µM, IL-1B inflam inh inconclusive, HT1080 IDH1KD tx inconclusive
Cc1ccc2nc(-c3ccc(NC(=O)C(C)N4C(=O)c5ccccc5C4=O)cc3)sc2c1 (centres undefined)	ELG1 DNA repair inconclusive
COc1ccc2[nH]cc(CCNc3nc(-c4cccnc4)nc4ccccc34)c2c1	TDP1 cell noCPT inconclusive, TDP1 cell CPT 23µM (no result: HT1080NT lethal, ELG1 DNA repair, IL-1B inflam inh, HT1080 IDH1KD tx)
c1ccc2sc(SSc3nc4ccccc4s3)nc2c1	none (no result: HT1080NT lethal, ELG1 DNA repair, IL-1B inflam inh, HT1080 IDH1KD tx)
C=CCNC(=S)N1CCN(S(=O)(=O)c2ccc(C)cc2)CC1	none
O=C(Nc1nnc(SCc2ccc(F)cc2)s1)C1Cc2ccccc2CN1C(=O)c1ccco1 (centres undefined)	TDP1 cell noCPT inconclusive, IL-1B inflam inh -78.0
COc1ccc(C(CC(=O)NCc2ccccc2)C(C)C)cc1 (centres undefined)	TDP1 cell noCPT inconclusive (no result: IL-1B inflam inh)
Cc1ccc2c(c1)Cc1c(nc(-c3ccc(Cl)cc3)nc1SCC(=O)N1CCCCC1)O2	TDP1 cell noCPT inconclusive (no result: HT1080NT lethal, ELG1 DNA repair, IL-1B inflam inh, HT1080 IDH1KD tx)
CCc1nc2ccc(C(=O)NCCCn3ccnc3)cn2c1N(C)CCCc1ccccc1	HT1080NT lethal inconclusive, TDP1 cell noCPT inconclusive, TDP1 cell CPT 18µM, IL-1B inflam inh inconclusive, HT1080 IDH1KD tx inconclusive (no result: ELG1 DNA repair)
CC(=O)N/C(=C\c1ccccc1)C(=O)OCc1cccc(S(=O)(=O)N(C)C)c1	ELG1 DNA repair 7.3µM, TDP1 cell noCPT inconclusive, TDP1 cell CPT 16µM
CCc1nc2c(OCc3ccc(F)cc3)cccn2c1N(C)C(=O)c1ccc(C)cc1	TDP1 cell noCPT inconclusive, TDP1 cell CPT 15µM (no result: ELG1 DNA repair)
NC(=O)[C@@H]1CCCN1C(=O)CC1(c2cccc(F)c2)CC(=O)N(C2CCCC2)C1=O (some centres undefined)	none (no result: HT1080NT lethal, ELG1 DNA repair, IL-1B inflam inh, HT1080 IDH1KD tx)
CC(NC(=O)CSc1nc(-c2cccc(Cl)c2)nc2cc(=O)[nH]n12)c1nc2ccccc2n1C (centres undefined)	none (no result: HT1080NT lethal, ELG1 DNA repair, IL-1B inflam inh, HT1080 IDH1KD tx)
